Laboratory results: PubChem BioAssay (NCI)
The panel holds about 83,000 compounds, 20% with a hit somewhere; the sample as a whole holds those more often.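 Results are percent growth after 48 hours of single-concentration exposure. 100 means growth as in untreated cells, lower positive values show inhibition; negative values down to -100 show cell death.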 Values without a mark were called inactive. Activity calls are given as the source filed them.

The molecules below were run on NCI-H226 lung (assay: NCI-60 one-dose screen, 48 h (100 = growth as untreated, 0 = no growth, -100 = all killed)). Settings: 10 µM unless noted.
Procedure: Growth inhibition of the NCI-H226 human Non-Small Cell Lung tumor cell line is measured as a screen for anti-cancer activity. Cells are grown in 96 well plates and exposed to the test compound for 48 hours. Compounds are tested at a single concentration, which is 10^-5 M for most compounds. The reported endpoint is percent growth (GI% or GIPRCNT), where numbers from 0 - 100% represent growth inhibition, and numbers from -100% - 0 represent cell death. For example, a value of 40 represents 60% growth inhibition. A value of 0 means no net growth occurred over the course of the experiment. A value of -40 indicates 40% of cells at the beginning of the experiment died by the end of the experiment. A value of -100 means all cells are dead at the end of the experiment.
NCI-60 Human Tumor Cell Lines Screen was performed using the standard one-dose NCI protocol, which is described in more detail at https://dtp.cancer.gov/discovery_development/nci-60/default.htm.
Compounds with GIPRCNT values below 10 were considered active. Activity score was based on GIPRCNT using the following formula: […]
Score is 0 for GIPRCNT values of 100 or above, 50 for GIPRCNT values of 0, and 100 for GIPRCNT values of -100.
For COc1ccc2[nH]cc(/C=C3\C(=O)Nc4ccccc43)c2c1, the growth was 62.1%.
In the case of COc1ccc(/C=C/C(=O)c2ccc(NC(=O)CSc3nnc(-c4ccc(Cl)cc4)n3-c3ccccc3)cc2)cc1, the growth was 104%.
O=C(/C=C/c1cn(-c2ccccc2)nc1-c1cccc(Nc2ccnc3cc(Cl)ccc23)c1)c1ccc2c(c1)OCO2 was tested, and the growth was 99.1%.
c1ccc2c(c1)cnc1ccccc12 showed a growth of 111%.
COc1ccc(/C(=C\c2cc(OC)c(OC)c(OC)c2)C(=O)N2CCNCC2)cc1 was tested, and the growth was 94%.
For Nc1n[nH]c2ccc([C@@H]3Nc4c(F)cc5[nH]ncc5c4[C@H]4C5CCC(C5)[C@@H]34)cc12 (stereo not given in full), the growth was 18.4%.
Work on C/C(=N\OC(=O)Nc1cccc(Cl)c1)c1ccccc1 yielded a growth of 92.1%.
COc1cc(C2Nc3ccccc3S2)cc(CN2CCOCC2)c1O (stereo not given) was tested, and the growth was 92.3%.
With CCCCNCC(O)c1cc2c(Cl)cc(Cl)cc2c2cc(C(F)(F)F)ccc12 (stereo not given) the growth was -69.4% (active).
With CNC(=O)c1cc(Oc2ccc(NC(=O)c3nc(S(C)(=O)=O)sc3-c3ccc(F)cc3)cc2)ccn1 the growth was 101%.
CCOP(=O)(O)OP(=O)(O)OCC gave a growth of 103%.
With COc1ccc(-c2[nH]nc(N)c2-c2cc(OC)c(OC)c(OC)c2)cc1 the growth was 68.3%.
CCCc1n(Cc2ccc3ccccc3n2)cc[n+]1Cc1ccc2ccccc2c1 gave a growth of 12.3%.
O=C1c2ccccc2C(=O)c2c1oc1ccc3ccccc3c21 showed a growth of 85.5%.
For COc1cc(NC(C)CCCN)c2ncccc2c1Oc1ccc(Cl)cc1 (stereo not given), the growth was 75%.
COc1cccc(NC(=O)[C@H](C(C)C)n2c(=O)[nH]c3ccccc3c2=O)c1 showed a growth of 92.4%.
COc1ccc(/C(=C\c2cc(OC)c(OC)c(OC)c2)C(=O)Nc2nc3ccc(Cl)cc3s2)cc1 was tested, and the growth was 83.2%.
C=CC[C@]1(O)CC[C@H]2[C@@H]3CCc4cc(O)ccc4[C@H]3CC[C@@]21C showed a growth of 98.9%.
In the case of CC1=C(O)C(=O)C(c2c(C)cc(C)c(Br)c2C)=C(O)C1=O, the growth was 83.3%.
With CSC1=NC(=Nc2c(C)cccc2C)C2(CCC(C(C)(C)C)CC2)N1c1ccc(Cl)cc1 (stereo not given) the growth was 48.6%.
With O=C(CCc1nc2sc3c(c2c(=O)[nH]1)CCC3)NCc1cn(-c2ccccc2)nc1-c1ccccc1 the growth was 92.2%.
In the case of COc1ccc(/C(=C\c2cc(OC)c(OC)c(OC)c2)C(=O)N2CCCNCC2)cc1, the growth was 100%.
Fc1ccc2nc(-c3ccc(-c4noc(-c5ccc(Cl)cc5)n4)cc3)[nH]c2c1 was tested, and the growth was 97.1%.
For CC(=O)[C@@]1(O)[C@H](C)C[C@H]2[C@@H]3C=C(C)C4=Cc5c(cnn5-c5ccccc5)C[C@]4(C)[C@H]3[C@@H](O)C[C@@]21C, the growth was 63.3%.
Molecule COc1cc(-c2n/c(=C\c3c(O)[nH]c4cc(Cl)ccc34)cc3c2=Nc2ccccc2-3)cc(OC)c1OC has a growth of 89.9%.
With COc1cc2cc(C(=O)Nc3ccccc3)c(N)nc2cc1OC the growth was 65.2%.
In the case of NC(N)=N/N=C\c1ccc(OCc2ccccc2)cc1, the growth was 46.4%.
For NS(=O)(=O)c1ccc(N2N=C(c3cccs3)CC2c2ccccc2O)cc1 (stereo not given), the growth was 19.2%.
With O=C1C=CC(=O)N1c1cccc(N2C(=O)C=CC2=O)c1 the growth was 111%.
CCCCCCCCCCCC1=NC(C)(C)CN1C(C)(C)CO showed a growth of 94.8%.
COc1ccc(-c2nsc3c2NC(=O)CC3c2cccc(F)c2)cc1 (stereo not given) showed a growth of 76.5%.
With Nc1c(C(=O)Nc2cccc(Cl)c2)sc2ncc(Br)cc12 the growth was 83.5%.
O=C(CCCCCCc1nc2ccc(Br)cc2[nH]1)NO was tested, and the growth was 19.3%.
Cn1c(=O)c2[nH]c(Cc3ccc4c(c3)OCO4)nc2n(C)c1=O was tested, and the growth was 99.4%.
CCCCCCCCCCCCCC[N+](C)(C)CCCCCCCCCCCCCC gave a growth of 72.9%.
Work on CC(=O)c1c(C)nc(-c2cc(C)cc(Cl)c2)nc1-c1cccc(Oc2ccccc2)c1 yielded a growth of 84%.
CCCCCCCCCCCCCCC(C(=O)OCC)C(=O)OCC gave a growth of 93.3%.
O=C1CC2(O)CSc3nc(=O)cc(n32)N1 (stereo not given) gave a growth of 98.6%.
For C=C1NC(=O)C(C(C)CC)NC(=O)C2CSCC(NC(=O)CCC(=O)O)C(=O)NC(Cc3ccccc3)C(=O)NC(C)C(=O)NC(CC(C)CC)C(=O)NC(C(=O)NC(Cc3ccccc3)C(=O)N3CCCC3C(=O)N2)C(C)OC(=O)C(CO)NC(=O)C(C(O)COC)N(C)C(=O)C(C(C)C)NC(=O)C(CC(C)CC)NC1=O (stereo not given), the growth was 56.8% [6 µM].
Work on CCCCn1c(C)nc2cc(Nc3nc(Cl)nc4nc[nH]c34)ccc21 yielded a growth of 75%.
